Experiment [1] deals with Plasmodium falciparum Sir2 (PF13_0152, Sir2A). The experiment can be described thus: pfSir2 binders on small-molecule microarrays, primary screen, biochemical, small-molecule microarray, 635 nm fluorescence (AID 1098).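 Note: score merges spot fluorescence intensity with its signal-to-noise ratio.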 The conditions noted are these: small-molecule microarray binding, fluorescence 635 nm; higher = more signal.
The nature of experiment [2]: small-molecule microarray binders of probe aDKK1, primary screen, biochemical, biotinylated probe, 635/667 nm fluorescence (AID 1099).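 Note: score merges 667nm spot fluorescence with signal to noise across triplicate slides; reference of the scale not given here.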 Particulars: higher = more signal.
Experiment [3] is described as follows: small-molecule microarray binders of probe aCHRDL2, primary screen, biochemical, biotinylated probe, 635/667 nm fluorescence (AID 1100). Particulars: higher = more signal.
Experiment [4] is described as follows: splicing luciferase reporter signal modulators, primary screen, spliceosome inhibition project, cell-based, HEK293, splice +/- reporter (AID 1101).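 Note: HEK293 cells carrying a splicing-competent luciferase reporter gene; test concentration not given here.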 Particulars: luminescence, 24 h, higher = more signal, called active from +8 up or from −8 down.
Experiment [5] concerns the target Fibroblast growth factor 10 (Homo sapiens) (UniProt O15520). The experiment can be described thus: FGF10 binders on small-molecule microarrays, primary screen, biochemical, small-molecule microarray, 635 nm fluorescence (AID 1102). Particulars: FGF10 binding, fluorescence 635 nm, higher = more signal.
The test system of experiment [6] is glycogen synthase kinase-3 (GSK3A per assay name; protocol says GSK3B). The experiment is described as follows: GSK3 binders on small-molecule microarrays, primary screen, biochemical, small-molecule microarray, 635 nm fluorescence, GSK3A (AID 1103). Note: the record names both GSK3A and GSK3B. The conditions noted are these: small-molecule microarray binding, fluorescence 635 nm; higher = more signal.
The target of experiment [7] is Epidermal growth factor receptor (Homo sapiens) (UniProt P00533). The experiment is described as follows: EGFR binders on small-molecule microarrays, primary screen, biochemical, small-molecule microarray, 635 nm fluorescence (AID 1104).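 Note: score merges 667 nm emission intensity with spot signal to noise over triplicate slides.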 Particulars: EGFR binding, higher = more signal.
Sequence of Epidermal growth factor receptor (Homo sapiens) (P00533 whole entry, looked up): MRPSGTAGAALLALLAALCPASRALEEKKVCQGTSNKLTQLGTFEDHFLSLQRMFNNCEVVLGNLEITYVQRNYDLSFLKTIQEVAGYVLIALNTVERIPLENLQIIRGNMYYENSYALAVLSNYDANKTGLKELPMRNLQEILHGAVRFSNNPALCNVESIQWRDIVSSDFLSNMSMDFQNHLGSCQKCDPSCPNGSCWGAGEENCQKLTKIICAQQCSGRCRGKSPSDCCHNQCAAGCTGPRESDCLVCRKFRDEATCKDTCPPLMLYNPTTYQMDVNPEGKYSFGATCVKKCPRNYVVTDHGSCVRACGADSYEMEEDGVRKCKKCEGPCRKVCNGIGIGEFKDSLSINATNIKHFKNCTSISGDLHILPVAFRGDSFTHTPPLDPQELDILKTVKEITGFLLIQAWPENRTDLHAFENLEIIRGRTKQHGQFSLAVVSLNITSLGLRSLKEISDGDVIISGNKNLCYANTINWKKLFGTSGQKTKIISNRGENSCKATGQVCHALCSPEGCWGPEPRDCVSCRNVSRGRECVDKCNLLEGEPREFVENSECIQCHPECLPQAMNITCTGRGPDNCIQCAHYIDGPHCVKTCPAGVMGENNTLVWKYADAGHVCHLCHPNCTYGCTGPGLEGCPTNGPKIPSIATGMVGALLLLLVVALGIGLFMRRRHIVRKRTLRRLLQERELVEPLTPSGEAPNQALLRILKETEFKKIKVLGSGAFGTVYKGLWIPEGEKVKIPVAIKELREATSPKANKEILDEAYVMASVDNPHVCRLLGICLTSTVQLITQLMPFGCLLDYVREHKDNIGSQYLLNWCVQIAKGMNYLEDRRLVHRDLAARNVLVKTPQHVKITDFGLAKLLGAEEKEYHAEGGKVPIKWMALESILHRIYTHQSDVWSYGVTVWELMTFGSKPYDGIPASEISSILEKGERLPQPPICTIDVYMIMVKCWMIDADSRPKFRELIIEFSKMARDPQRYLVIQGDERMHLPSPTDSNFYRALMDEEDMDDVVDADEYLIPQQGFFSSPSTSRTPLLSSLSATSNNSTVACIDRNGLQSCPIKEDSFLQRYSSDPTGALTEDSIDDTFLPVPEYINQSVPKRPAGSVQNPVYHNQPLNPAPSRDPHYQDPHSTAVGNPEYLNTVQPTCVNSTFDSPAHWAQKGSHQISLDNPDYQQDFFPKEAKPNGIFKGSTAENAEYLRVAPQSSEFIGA
Experiment [8] deals with Follistatin-related protein 3 (Homo sapiens) (UniProt O95633). The experiment can be described thus: FSTL3 binders on small-molecule microarrays, primary screen, biochemical, small-molecule microarray, 635 nm fluorescence (AID 1105).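 Note: score merges emission near 667 nm and signal to noise per printed spot across three slides.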 The conditions noted are these: FSTL3 binding, higher = more signal.
Sequence of Follistatin-related protein 3 (Homo sapiens) (O95633 whole entry, looked up): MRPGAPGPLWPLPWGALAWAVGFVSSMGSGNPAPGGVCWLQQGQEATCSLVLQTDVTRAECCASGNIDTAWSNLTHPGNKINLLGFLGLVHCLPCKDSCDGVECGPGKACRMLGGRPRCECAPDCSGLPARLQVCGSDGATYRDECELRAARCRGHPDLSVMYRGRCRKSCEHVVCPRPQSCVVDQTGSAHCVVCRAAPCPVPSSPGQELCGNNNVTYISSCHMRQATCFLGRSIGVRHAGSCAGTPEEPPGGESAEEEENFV
In experiment [9] the target is Dickkopf-related protein 1 (Homo sapiens) (UniProt O94907). The experiment is described as follows: DKK1 binders on small-molecule microarrays, primary screen, biochemical, small-molecule microarray, 635 nm fluorescence scan (AID 1106).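 Note: score merges emission near 667 nm with signal to noise over three replicate slides.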 The conditions noted are these: DKK1 binding, higher = more signal.
Sequence of Dickkopf-related protein 1 (Homo sapiens) (O94907 whole entry, looked up): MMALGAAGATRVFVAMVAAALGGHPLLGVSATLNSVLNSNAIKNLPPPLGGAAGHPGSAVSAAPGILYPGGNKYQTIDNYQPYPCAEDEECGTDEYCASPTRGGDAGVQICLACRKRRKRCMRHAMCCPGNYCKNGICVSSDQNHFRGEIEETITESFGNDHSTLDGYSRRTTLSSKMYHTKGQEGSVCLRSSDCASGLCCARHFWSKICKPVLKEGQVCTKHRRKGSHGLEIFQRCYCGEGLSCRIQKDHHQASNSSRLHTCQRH
Experiment [10] concerns Inhibin beta A chain (activin A). The experiment can be described thus: INHBA (activin A) binders on microarrays, primary screen, biochemical, small-molecule microarray, 635 nm fluorescence scan (AID 1107).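 Note: mouse activin A protein probed at 4.33 µg/mL on printed slides; score merges bound-protein fluorescence near 667 nm with spot signal-to-noise.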 Particulars: small-molecule microarray binding, higher = more signal.

17 compounds from PubChem BioAssay can be followed below.

Calls of active or inactive are those of the source.

Sequence of Fibroblast growth factor 10 (Homo sapiens) (O15520 whole entry, looked up): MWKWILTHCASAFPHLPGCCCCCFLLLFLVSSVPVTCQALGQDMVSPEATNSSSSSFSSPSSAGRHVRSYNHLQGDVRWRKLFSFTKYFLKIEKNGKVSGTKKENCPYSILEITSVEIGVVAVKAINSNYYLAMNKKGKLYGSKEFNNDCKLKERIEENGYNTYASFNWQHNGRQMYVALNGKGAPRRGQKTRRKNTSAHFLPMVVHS

On to `CCOC(=O)C[C@H]1[C@H](OC(=O)c2ccc(C(=O)c3ccccc3)cc2)[C@@H](NC(=O)c2ccccc2)c2cc(OCCCO)ccc2N1C(=O)c1ccccc1`, for which the composite z-score in experiment [1] is 0.576; in [2], 0.188; in experiment [3], -0.0053; in experiment [5], 0.656; in experiment [6] it was 0.0643; in [7], 0.168. Also, the composite z-score was found to be 0.84 in experiment [8], 0.112 in [9] and 0.136 in experiment [10]. Besides, the z-score in [4] is 0.0733 (inactive).
Consider `CCCNC(=O)[C@@]1(Sc2ccc(C)cc2)CC(=O)N(Cc2ccccc2C(F)(F)F)[C@@H]1c1ccc(CO)cc1I`, for which the composite z-score in experiment [1] was 1.53; in [2] it was 0.277; in experiment [3] it was 0.726; in experiment [5], 0.441; in experiment [6], 0.119; in experiment [7], -0.293. The composite z-score turned out to be 1.01 in experiment [8], 0.262 in experiment [9] and 1.24 in [10]. Further, the z-score in [4] is -1.6 (inactive).
As to `COC(=O)[C@@]1(Cc2ccc(OC)cc2)[C@H]2c3cc(C(=O)N4CCCC4)n(CCCNc4ncc(C(F)(F)F)cc4Cl)c3C[C@H]2CN1C(=O)c1ccccc1`, the composite z-score was determined as 0.596 in experiment [1]; 1.63 in [2]; 0.941 in experiment [3]; 0.595 in [5]; 0.673 in experiment [6]; 0.659 in [7]. The composite z-score in experiment [8] came out at 0.95; in experiment [9], 0.244; in experiment [10], 1.11. Moreover, in experiment [4], the z-score is -2.98 (inactive).
Consider `CCCC=C(CCC)[C@@H](NC(=O)OCC(C)C)c1ccccc1`, for which the composite z-score in [1] was 0.32; in [2] it was 0.907; in experiment [3] it was 1.34; in experiment [5], 0.497; in [6] it was 0.659; in experiment [7] it was 0.111. Besides, the composite z-score in experiment [8] is 0.663; in experiment [9], -0.0115; in experiment [10], 0.622. For the same compound, in experiment [4], the z-score was -1.82 (inactive).
`O=C1O[C@@H](c2ccccc2)[C@@H](c2ccccc2)N2[C@@H](c3ccccc3OCCO)[C@]3(C(=O)Nc4ccc(C#CC5(O)CCCCCC5)cc43)[C@@H](C(=O)N3CCN(c4ncccn4)CC3)[C@H]12`: the composite z-score in [1] is 0.448; in [2] it was -0.125; in [3] it was 0.304; in experiment [5] it was 0.878; in [6] it was 1.06; in [7], 0.301. Further, the composite z-score in [8] was 0.463; in experiment [9], 0.439; in experiment [10] it was -0.431. For the same compound, the z-score in experiment [4] was -0.562 (inactive).
`COC(=O)[C@@]1(Cc2ccccc2)[C@H]2c3cc(C(=O)N(C)C)n(CCc4c[nH]c5ccc(O)cc45)c3C[C@H]2CN1C(=O)c1ccccc1`: the composite z-score turned out to be 0.0625 in [1]; 0.665 in experiment [2]; 1.2 in [3]; 0.288 in experiment [5]; 0.435 in experiment [6]; 0.121 in [7]. Further, the results for the composite z-score in [8], in experiment [9] and in experiment [10] were 0.594, -0.0414 and 1.3, respectively. Also, in experiment [4], the z-score is -1.99 (inactive).
Regarding `O=C1O[C@H](c2ccccc2)[C@H](c2ccccc2)N2[C@H]1[C@@H](C(=O)N1CCN(c3ncccn3)CC1)[C@]1(C(=O)Nc3ccc(C#CC4=CCCCC4)cc31)[C@H]2c1ccccc1OCCO`, the composite z-score in experiment [1] is 1.7; in experiment [2], -0.14; in [3], 0.259; in [5], 1.02; in [6], 1.3; in experiment [7], 0.645. Further, the figures for the composite z-score in experiment [8], in experiment [9] and in experiment [10] were 1.31, 0.71 and 1.08, respectively. In experiment [4], the z-score was -1.14 (inactive).
For `COc1cc(CO)cc(I)c1O[C@H]1C=C(C(=O)NCCO)C[C@@H](N(C(=O)c2cc3ccccc3oc2=O)C2CCCCCC2)[C@@H]1O`, the composite z-score in experiment [1] was 1.09; in experiment [2], -0.28; in [3], -0.302; in [5] it was 0.968; in [6], -0.314; in experiment [7], 0.338. Further, the composite z-score in [8] is 0.348; in [9], 0.306; in experiment [10], -0.0101. Moreover, in experiment [4], the z-score is -1.33 (inactive).
In the case of `C[N+](C)(C)CCCC[C@@H]1NC(=O)[C@H]2C[C@@H](C(=O)NCCCCCCNC(=O)CS)[C@@H](c3ccc(O)cc3)N2C1=O`, the composite z-score in [1] is -0.783; in [2] it was -0.0452; in experiment [3], 0.782; in experiment [5], -0.347; in experiment [6], -1.09; in experiment [7], -0.805. For the same compound, the composite z-score in experiment [8] was -0.884; in experiment [9] it was -0.628; in experiment [10], 0.507. The z-score in experiment [4] was -0.45 (inactive).
`NC(=O)NCC#Cc1ccc2c(c1)[C@]1(C(=O)N2)[C@H](C(=O)O)[C@H]2C(=O)O[C@H](c3ccccc3)[C@H](c3ccccc3)N2[C@@H]1c1ccc(O)cc1`: the composite z-score in [1] is 0.783; in experiment [2], 1.18; in experiment [3], 1.24; in experiment [5] it was 0.295; in experiment [6] it was -0.576; in [7] it was -0.16. The composite z-score in experiment [8] was found to be 1.28; in experiment [9] it was 0.181; in [10] it was 1.25. Further, in experiment [4], the z-score is 0.72 (inactive).
In the case of `CC(C)(C)OC(=O)CC[C@]1(C(N)=O)N=C(c2ccc(OCCCO)cc2)O[C@H]1c1ccccc1`, the composite z-score in experiment [1] is 0.883; in experiment [2], 1.32; in experiment [3], 1.35; in [5], 1.36; in experiment [6], 0.555; in experiment [7] it was -0.589. The composite z-score in experiment [8] was -0.188; in experiment [9], -1.16; in [10], 0.976. The z-score in experiment [4] was 0.138 (inactive).
In the case of `O=C1C2C=CC(C(O)C=Cc3ccc([N+](=O)[O-])cc3)N(n3cnnc3)C2C(=O)N1Cc1ccccc1` (stereo not given), the composite z-score in experiment [1] is 1.53; in [2] it was 0.341; in experiment [3], 0.832; in experiment [5], 0.466; in [6] it was 0.587; in experiment [7] it was -0.0912. The composite z-score is 0.906 in experiment [8], 0.377 in [9] and 1.17 in experiment [10]. Further, in experiment [4], the z-score was 0.243 (inactive).
For `C=C(C(=O)CC[C@H](OC(C)=O)c1ccccc1OCCO)C(C)C`, the composite z-score in [1] is 0.78; in [2], -0.287; in experiment [3], 0.006; in experiment [5], 1.28; in experiment [6], -1.29; in [7], -0.803. Further, the composite z-score in [8] is -0.226; in experiment [9], -0.284; in experiment [10], -0.139. In addition, in experiment [4], the z-score was -1.94 (inactive).
Turning to `CCCCCCc1nc(-c2ccc(-c3ccc(Cl)c(Cl)c3)o2)cc2c1[Si](C(C)C)(C(C)C)O[C@H]2c1ccccc1`, the composite z-score in [1] was 0.0593; in [2] it was -0.294; in [3] it was 0.0787; in [5], -0.515; in experiment [6] it was -1.26; in experiment [7], -0.287. Moreover, the figures for the composite z-score in experiment [8], in experiment [9] and in [10] were -0.737, 0.0981 and 0.62, respectively. The z-score in experiment [4] was -0.112 (inactive).
Turning to `COCCCNC(=O)[C@]1(Cc2ccccc2)N=C(c2ccc(OCCCO)cc2)O[C@@H]1c1ccccc1CN=[N+]=[N-]`, the composite z-score in experiment [1] was 1.24; in experiment [2] it was 1.2; in experiment [3] it was 1.29; in experiment [5], 1.49; in experiment [6], 0.98; in experiment [7] it was 0.25. The results for the composite z-score in experiment [8], in experiment [9] and in [10] were 0.721, -0.0836 and 0.608, respectively. The z-score in experiment [4] is -0.97 (inactive).
With `Cc1ccc([C@H]2C(C(=O)O)=CCN2S(=O)(=O)c2ccc(C)cc2)cc1`, the composite z-score was 0.487 in [1]; 0.215 in experiment [2]; 0.761 in experiment [3]; 0.214 in experiment [5]; 0.47 in experiment [6]; -0.327 in experiment [7]. Besides, the figures for the composite z-score in experiment [8], in experiment [9] and in experiment [10] were 0.312, -0.345 and 1.03, respectively. For the same compound, in [4], the z-score is 0.0638 (inactive).
Turning to `CN(C)CCCC[C@@H]1NC(=O)[C@H]2C[C@@H](C(=O)NCCCCCN)[C@@H](c3cccc(OCCO)c3)N2C1=O`, the composite z-score in experiment [1] came to 1.11; in experiment [2], 1.33; in experiment [3], 1.04; in experiment [5], 1.2; in experiment [6] it was 1.06; in experiment [7], 0.0076. Also, the composite z-score amounted to 0.0876 in experiment [8], 0.453 in experiment [9] and 1.41 in [10]. Moreover, in experiment [4], the z-score is 0.0522 (inactive).
